# In all, about 69,000 compounds went through this assay and about 1,000 (1.4%) showed an effect of 50% or more. The sample as a whole holds a higher share of strong results than the screen did.
# Tested on: Leishmania donovani
# Experiment: Leishmania intramacrophage assay
# Type: functional, organism-based
# Design: scale not given: in the data most compounds retested in dose-response had high values
compound,measurement,setting,value
COc1ccc(C(=O)Nc2c(C(=O)N(C)C)nn(C)c2C)cc1,Percent Effect,"30.3 µM, […]",25.81%
O=C1CC(c2ccsc2)c2snc(C(=O)O)c2N1 (stereo unspecified),Percent Effect,"30.3 µM, […]",9.625%
Cc1ccc(-c2nnc(SCC(=O)O)n2-c2ccc(C)cc2)cc1,Percent Effect,"30 µM, 30.03 µM",5.804%
CNc1cc(C)nc(NC2CCCN(C3Cc4ccccc4C3)C2)n1 (stereo unspecified),Percent Effect,"30.3 µM, […]",32.54%
Cc1ccc(NC2CCCN(C3Cc4ccccc4C3)C2)nn1 (stereo unspecified),Percent Effect,"30.3 µM, […]",23.72%
CNc1nc(C)cc(NC2CCCN(C3Cc4ccccc4C3)C2)n1 (stereo unspecified),Percent Effect,"30.3 µM, […]",58.16%
CN1CCN(C2CCN(Cc3nnc(C(C)(C)C)o3)CC2)C1=O,Percent Effect,30 µM,6.935%
COc1cc(CNCCc2nc(C)cs2)cc2c1OCCO2.Cl,Percent Effect,"30 µM, 30.03 µM",9.472%
COc1cccc(CN(C)C(C)c2ccco2)c1OCCn1ccnc1 (stereo unspecified),Percent Effect,"30.3 µM, […]",23.12%
CCCN(CC(=O)N(C)C)C(=O)c1ccc(-c2nc(C)cs2)cc1,Percent Effect,"30.3 µM, […]",65.78%
CCCN(CC(=O)NC)C(=O)c1ccc(-c2nc(C)cs2)cc1,Percent Effect,"30.3 µM, […]",37%
CCN(CC(=O)N(C)C)C(=O)c1ccc(-c2nc(C)cs2)cc1,Percent Effect,"30.3 µM, […]",-16.68%
Cc1cc(C2CCCN2Cc2cc(=O)n(C)c(=O)n2C)on1 (stereo unspecified),Percent Effect,"30 µM, 30.03 µM",-11.72%
COc1ccc(S(=O)(=O)NCCCc2nnc3nc(C)cc(C)n23)cc1,Percent Effect,"30.3 µM, […]",5.677%
CC(C)n1cnnc1SCCN(C)c1ccccc1,Percent Effect,"30.3 µM, […]",-1.184%
O=C(Cn1cccc2cc(-c3ccc(F)cc3)nc1-2)N1CCC(O)CC1,Percent Effect,"30.3 µM, […]",2.575%
CN(C)CCN(C)C(=O)Cn1cccc2cc(-c3ccc(F)cc3)nc1-2,Percent Effect,"30.3 µM, […]",78.9%
COc1ccc(-c2cc3cccn(CC(=O)N4CCOCC4)c-3n2)cc1,Percent Effect,"30.3 µM, […]",23.65%
CC(C)(C)c1ncc2c(n1)CN(c1cc(NCCO)nc(N)n1)C2,Percent Effect,"30.3 µM, […]",34.79%
O=C(C1CC(=O)N(c2n[nH]c3cc(Br)ccc23)C1)N1CCOCC1 (stereo unspecified),Percent Effect,"30.3 µM, […]",-3.266%
CC(C)CCNC(=O)c1ccc(Cl)c(NS(C)(=O)=O)c1,Percent Effect,"30.3 µM, […]",6.444%
O=C(Cc1ccsc1)N1C[C@@H]2CN(Cc3ccoc3)CCO[C@@H]2C1.O=C(O)C(F)(F)F,Percent Effect,"30 µM, 30.03 µM",9.64%
COc1ccc(OCCN(C)C(=O)c2ccc(OC)cc2O)cc1,Percent Effect,"30.3 µM, […]",55.32%
COCCCNC(=O)CN(C)C(=O)c1ccc(OC)cc1O,Percent Effect,30 µM,24.99%
COCCN(C)C(=O)c1ccc(OC)cc1O,Percent Effect,"30 µM, 30.03 µM",-17.55%
CCN(C)C(=O)CN1CCC(c2cc(N3CCOCC3)nc(C)n2)CC1,Percent Effect,"30.3 µM, […]",-1.668%
Nc1nccc(N2CCC(c3cc(Cc4ccccc4)n[nH]3)CC2)n1,Percent Effect,"30.3 µM, […]",63.85%
Nc1nc(O)cc(N2CCC(c3cc(Cc4ccccc4)n[nH]3)CC2)n1,Percent Effect,"30.3 µM, […]",4.937%
Cc1ccc(N2CCC(c3cc(Cc4ccccc4)n[nH]3)CC2)nn1,Percent Effect,"30.3 µM, […]",15.09%
Cc1cc(CN2CCC(c3cc(Cc4ccccc4)n[nH]3)CC2)[nH]n1,Percent Effect,"30.3 µM, […]",26.02%
Nc1cc(N2CCC(c3cc(Cc4ccccc4)n[nH]3)CC2)ccn1,Percent Effect,"30.3 µM, […]",96.12%
NC(=O)NCCC(=O)N1CCC(c2cc(Cc3ccccc3)n[nH]2)CC1,Percent Effect,"30.3 µM, […]",-20.51%
COc1ccc(CN2CCCCC2c2n[nH]cc2-c2cc(C)no2)cc1.Cl (stereo unspecified),Percent Effect,"30.3 µM, […]",-16.67%
CCn1ncc2c1CCCC2NCc1cc(OC)cc(OC)c1 (stereo unspecified),Percent Effect,30 µM,1.972%
Cc1nccc(CNC(=O)NCCOc2ccc(F)c(F)c2)n1,Percent Effect,"30 µM, 30.03 µM",3.237%
Cc1nc(C2(O)CCCNCC2)sc1CCOc1ccc(F)cc1.Cl (stereo unspecified),Percent Effect,"30.3 µM, […]",8.294%
Cc1cc(CNC(=O)NCCOc2ccc(F)c(F)c2)on1,Percent Effect,"30.3 µM, […]",0.6606%
Cc1nc(C2(O)CCCNCC2)sc1CCOc1ccc(F)c(F)c1.Cl (stereo unspecified),Percent Effect,"30.3 µM, […]",85.82%
CC1(C(=O)NCc2cccnc2Oc2ccc(F)c(F)c2)CCCNC1 (stereo unspecified),Percent Effect,"30.3 µM, […]",-16.47%
CC(=O)NCc1nnn2c1CN(c1ncc(C)cn1)CCC2,Percent Effect,"30.3 µM, […]",22.68%
O=C(NC[C@]12COC[C@H]1CN(Cc1nccs1)C2)c1cscn1.O=C(O)C(F)(F)F,Percent Effect,"30.3 µM, […]",14.84%
CN1CCOC(CNCC(=O)NCCC2=CCCCC2)C1 (stereo unspecified),Percent Effect,"30.3 µM, […]",0.5751%
Cc1nc(CN2CCc3ncnc(-c4ccsc4)c3CC2)cs1.O=C(O)C(F)(F)F,Percent Effect,"30.3 µM, […]",54.86%
c1ccc(CN2CCC(CCNc3ncnc4c3CCNCC4)C2)cc1 (stereo unspecified),Percent Effect,"30.3 µM, […]",-39.7%
Cc1ncccc1Oc1cncc(C2CCCN2Cc2cncn2C)n1 (stereo unspecified),Percent Effect,"30.3 µM, […]",19.44%
O=c1[nH]nc(CNCc2ccc(OC34CCCN(CC3)C4)cc2)[nH]1 (stereo unspecified),Percent Effect,"30.3 µM, […]",39.69%
O=C(O)C(F)(F)F.O=C(O)C(F)(F)F.O=C1NC2(CCN(Cc3cccs3)CC2)CC1c1ccncc1 (stereo unspecified),Percent Effect,"30.3 µM, […]",15.69%
O=C(O)C(F)(F)F.O=S(=O)(NC1CCC12CCN(CC1CCOCC1)CC2)c1ccccc1 (stereo unspecified),Percent Effect,"30.3 µM, […]",17.74%
O=C(O)C(F)(F)F.O=C(O)C(F)(F)F.O=C(O)CN1CCCC2(CCN2Cc2cccc(F)c2)C1 (stereo unspecified),Percent Effect,"30.3 µM, […]",-0.8696%
CCc1nc2c(NCC3COc4cc(OC)ccc4C3)ncnc2o1 (stereo unspecified),Percent Effect,"30.3 µM, […]",60.09%
Cn1cc(-c2cc(-c3cnn(C)c3)n(CC(=O)NC3CC3)n2)cn1,Percent Effect,"30.3 µM, […]",-1.984%
